# From PubChem BioAssay
# Shown are actives, neighbours in structure and some others; about 9.8% of the full set was active somewhere.
# HPGD block: blocks human HPGD enzyme activity; P15428; purified HPGD, NADH fluorescence kinetic, PGE2 substrate; Potency, µM, inactives show at the top dose activity change, negative = inhibition, usual class: inhibitors; 4.3% of 150,000 active; AID 894; note: potency is the fitted concentration of half-maximal effect; % is set by controls: 0 for no effect and ±100 for the full control effect
# Target sequence (P15428 whole entry, looked up): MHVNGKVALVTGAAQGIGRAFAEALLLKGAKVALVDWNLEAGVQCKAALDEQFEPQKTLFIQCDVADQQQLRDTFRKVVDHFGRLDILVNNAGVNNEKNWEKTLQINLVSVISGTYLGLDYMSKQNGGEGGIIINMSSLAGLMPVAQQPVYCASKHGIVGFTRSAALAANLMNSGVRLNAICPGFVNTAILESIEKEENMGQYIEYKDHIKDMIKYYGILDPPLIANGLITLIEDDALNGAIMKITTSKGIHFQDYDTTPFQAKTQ
#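 20 nM HPGD preincubated 15 min at room temperature with compound in 50 mM Tris-HCl pH 8, 0.01% Tween 20. Started with 1 mM NAD+ and 30 uM prostaglandin E2; NADH fluorescence (360/450 nm) read 5 times over 30-s intervals, last minus first.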
# HttQ103 aggreg: inhibitors of mutant huntingtin aggregate formation in PC12 cells. PC12 HttQ103-GFP aggregates, Acumen cytometry, 40 h. Potency, µM (doses to about 46.1 µM), inactives show at the highest dose activity change, negative = inhibition, hits mostly inhibitors. 1.1% of 220,000 active. AID 1688; active = well fitted curve in the direction sought with a large enough effect; inconclusive = small, poorly fitted or top-dose-only effect, or another doubt; inactive = no such curve, though single readings can be large; an effect the other way counts as inactive or inconclusive; note: potency is the fitted concentration of half-maximal effect; % is set by controls: 0 for no effect and ±100 for the full control effect; nearly all actives have a fitted effect of over 60% in size
#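 Quantitative HTS on tebufenozide-induced (100 nM) PC12 cells stably expressing polyQ103 Huntingtin exon 1–GFP. Reduction of bright GFP aggregates, detected by laser scanning cytometry after lysis, identified actives across the titration.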
# JMJD2E inh: inhibitors of human JMJD2E histone demethylase. JMJD2E catalytic domain, FDH-coupled NADH fluorescence (FDH is formaldehyde dehydrogenase). Potency, µM (top dose mostly 57.1 µM), without a hit: top-dose activity change, negative = inhibition, usual class: inhibitors. 1.6% of 230,000 active. AID 2147;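 note: potency is the fitted concentration of half-maximal effect; 0% = wells with enzyme and -100% = buffer wells without enzyme; nearly all actives have a fitted effect of over 50% in size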
# Target sequence (B2RXH2 1-337 limits assumed): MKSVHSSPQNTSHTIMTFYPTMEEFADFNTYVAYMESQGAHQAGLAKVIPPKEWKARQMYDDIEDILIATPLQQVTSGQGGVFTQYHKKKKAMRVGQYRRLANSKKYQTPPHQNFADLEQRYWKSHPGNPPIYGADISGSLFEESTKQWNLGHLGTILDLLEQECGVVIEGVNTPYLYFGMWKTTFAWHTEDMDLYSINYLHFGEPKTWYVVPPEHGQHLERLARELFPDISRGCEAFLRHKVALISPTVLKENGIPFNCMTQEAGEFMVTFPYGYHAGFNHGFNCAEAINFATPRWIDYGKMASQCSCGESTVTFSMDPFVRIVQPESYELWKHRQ
# HTT ATP protect: Huntington cell model cytoprotection by ATP luminescence | 0.14% of 230,000 active | Potency, µM (top dose mostly 56.4 µM), for the others: cytoprotection (ATP increase), actives largely listed as activators | PC12 HTT-Q103 induced, cytoprotection, ATP luminescence, 40 h | AID 1471; active = well fitted curve in the direction sought with a large enough effect; inconclusive = small, poorly fitted or top-dose-only effect, or another doubt; inactive = no such curve, though single readings can be large; an effect the other way counts as inactive or inconclusive; note: potency is the fitted concentration of half-maximal effect; % of control where 0% means no effect; nearly all actives have a fitted effect of over 45% in size
#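 Stable PC12 Q103-GFP cells in serum-supplemented, phenol red-free DMEM; induction by tebufenozide at 100 nM final; compound dose series; cell viability quantified luminescently from ATP.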
# ALDH1A1 inh: blocks purified human ALDH1A1 activity. Purified ALDH1A1, NADH fluorescence, propionaldehyde substrate. 7.3% of 220,000 active. Potency, µM (highest dose often 75.3 µM), without a hit: top-dose activity, negative = inhibition, usual class: inhibitors. P00352. AID 1030;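 note: potency is the fitted concentration of half-maximal effect; plate controls were no enzyme wells and a reference inhibitor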
# CBFb RUNX1 block: blocks binding between human CBF-beta and RUNX1. AlphaScreen CBFb-His/RUNX1-biotin binding, biochemical. Q01196+Q13951. Potency, µM (titrated, usually from 59.8 µM), inactives show top-dose activity, negative = inhibition, hits mostly inhibitors. 230,000 tested, under 10 active; active = well fitted curve in the direction sought with a large enough effect; inconclusive = small, poorly fitted or top-dose-only effect, or another doubt; inactive = no such curve, though single readings can be large; an effect the other way counts as inactive or inconclusive; note: % of control where 0% means no effect
#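 CBFb-His/RUNX1-biotin, 30 nM each, preincubated 20 min RT; compound 15 min RT; Ni + streptavidin beads 50 ng each, 90 min RT; AlphaScreen read.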
# Numbers without * were called inactive; ? = inconclusive; nt = not tested or not shown; [ ] = another dose, or the depositor's remark. Unless noted, calls come from the whole dose curve; as a rule, active = well fitted inhibition curve with a large enough effect (not every such curve was filed as active); inconclusive = small, poorly fitted or top-dose-only effect, or another doubt; inactive = no such curve, though single readings can be large or run the other way.
SMILES,HPGD block,HttQ103 aggreg,JMJD2E inh,HTT ATP protect,ALDH1A1 inh,CBFb RUNX1 block
Cc1cc(NC(=O)Nc2ccc(F)cc2)no1,-13%,-16%,1%,-15%,?,1%
CCN(CC)CCNC(=O)c1ccc2c(c1NCCO)C(=O)c1ccccc1C2=O,nt,-25%[9.22 µM],-8%,-67%[10 µM],nt,-26%
O=C(Nc1ccc(Br)cc1)C1OCCc2ccccc21 (stereo unspecified),nt,5%[9.22 µM],0%,13%[10 µM],nt,8%
COc1ccc(CCN(Cc2cc3ccc(C)cc3[nH]c2=O)C(C)=O)cc1OC,nt,6%[9.22 µM],-2%,16%[10 µM],nt,6%
CCOC(=O)Cc1ccc(NS(=O)(=O)c2ccc(SC)cc2)cc1,-15%,1%,?,-5%,8.9µM*,3%
COc1ccc(/C=C(/C#N)S(=O)(=O)c2ccc(C)cc2)cc1,25µM*,-9%,1%,-1%,-4%,-5%
O=C(NCCc1cccs1)c1cccs1,nt,2%,2%,6%,-1%,0%
CCC(CC)C(=O)Nc1ccc(Sc2ccc([N+](=O)[O-])cc2)cc1,nt,2%,7%,-66%,1.1µM*,8%
CCOC(=O)c1ccc(NS(=O)(=O)c2cc(-c3nnnn3C(C)C)ccc2OC)cc1,-22%,13%,-10%,-17%[0.074 µM],2.8µM*,-13%
C/C(=N\NC(=O)c1ccc(Cl)c(S(=O)(=O)Nc2ccccc2Cl)c1)c1ccncc1,-1%,-11%,4%,19%[10 µM],?,-10%
CCn1c(CNc2ccc(C)cc2C)nnc1SCC(=O)N1CCCc2ccccc21,-11%,-5%,7%,-74%[10 µM],7.1µM*,-16%
CCn1c(COc2ccccc2C)nnc1SCc1nc2ccccc2c(=O)[nH]1,nt,13%,-6%,-29%,-8%,-15%
COc1ccccc1N1CCN(C(=O)c2ccc3c(=O)n(Cc4ccco4)c(=S)[nH]c3c2)CC1,-2%,-9%,9%,-9%,?,-6%
CCOC(=O)c1ccc(NC(=O)Cn2ccc([N+](=O)[O-])n2)cc1,nt,19%,-2%,?,1%,-2%
O=C(NN1C(=O)C2CC=C(Cl)CC2C1=O)c1ccncc1 (stereo unspecified),nt,3%[9.22 µM],-4%,3%[10 µM],5%,?
O=C(CCc1ccccc1)OCC(=O)c1ccc([N+](=O)[O-])cc1,nt,3%,0%,-10%,8.9µM*,-11%
Cc1ccc(CC2SC(=O)NC2=O)cc1Cl (stereo unspecified),-22%,-16%,7%,-14%[10 µM],32µM*,-1%
O=C1CC(N2CCOCC2)=NN1c1ccc([N+](=O)[O-])cc1,nt,-9%[9.22 µM],?,-5%[10 µM],nt,-2%
CC(=O)/C(N=Nc1c(C)n(C)n(-c2ccccc2)c1=O)=C(\C)O,nt,1%,-2%,13%[10 µM],4%,-26%
CC1CCCN(C(=O)CSc2nc3ncccc3[nH]2)C1 (stereo unspecified),nt,-8%[9.22 µM],3%,-6%[10 µM],?,-23%
CN(C)/C=C/C(=O)c1cnc(-c2ccccn2)s1,nt,10%,-8%,-10%[10 µM],?,-26%
c1ccc(N2CCN(c3nnnn3-c3ccccc3)CC2)cc1,-2%,8%[9.22 µM],-1%,-23%,?,2%
Cc1ccc(C(NC(=O)N2CCN(C)CC2)C(Cl)Cl)cc1F (stereo unspecified),nt,10%,2%,-27%,?,6%
COc1cccc2nc(-c3cccs3)nc(NN3C(=O)C=C(C)C3=O)c12,nt,nt,nt,nt,nt,-9%
O=C(Nc1ccccc1)N(O)c1ccc(Cl)cc1,-28%,4%,-4%,1%[10 µM],1µM*,3%
SMILES,HPGD block,HttQ103 aggreg,JMJD2E inh,HTT ATP protect,ALDH1A1 inh,CBFb RUNX1 block
C=CCC(COCc1ccccc1)NS(=O)(=O)c1ccccc1Br (stereo unspecified),nt,14%[9.22 µM],0%,1%[10 µM],nt,?
CCOC(=O)c1sc(N2N=C(C)/C(=C\c3ccc(OCC(=O)OC)cc3)C2=O)nc1C,28µM*,24%,22µM*,21%[10 µM],14µM*,-10%
COc1ccc(C(=S)N(C)C)cc1OC,10µM*,14%,2%,-14%,?,2%
COC(=O)CSc1nc(NCC(C)C)nc(N2CCOCC2)n1,5%,0%,2%,1%,11%,7%
O=C(NC(=S)Nc1ccc(CN2CCOCC2)cc1)c1cccc([N+](=O)[O-])c1,-28%,2%,2%,30%[10 µM],13µM*,5%
CC1=NN(c2ccccc2)C(=O)/C1=C\c1ccc(Oc2ccc([N+](=O)[O-])cc2[N+](=O)[O-])cc1,8.9µM*,-2%,6.3µM*,4%[10 µM],8.9µM*,?
COc1ccc(C(=O)N2CCCC(c3nc(-c4ccc(OC)c(OC)c4)no3)C2)c(OC)c1 (stereo unspecified),-11%,-6%,10%,-24%,-3%,0%
Cc1cc(NC(=O)CSc2nnc(NC(=O)C3CC(=O)N(c4ccccc4C)C3)s2)no1 (stereo unspecified),-21%,4%,-6%,14%[10 µM],20µM*,10%
C[C@@H](NCCCc1cccc(C(F)(F)F)c1)c1cccc2ccccc12,nt,?,nt,-99%,nt,nt
CCOc1ccc(N(CC(=O)Nc2ccc(C)c(C)c2)S(=O)(=O)c2c(C)noc2C)cc1,-6%,20µM*,-4%,18%[10 µM],-4%,-9%
CCCCNC1=C(Br)C(=O)CC(C)(C)C1,-7%,?,-5%,-4%,10%,8%
CCOc1ccc(NS(=O)(=O)c2ccc(SC)cc2)cc1,-5%,-22%,-5%,12%[10 µM],11µM*,20%
CCCCCCCCCC(=O)O[C@H](CC(=O)O)C[N+](C)(C)C,-5%,nt,-4%,-36%,-1%,?
O=C1NC[C@H](c2ccccc2)N1,-16%,nt,-27%,-26%,-9%,-8%
O=C1CC(c2ccccc2F)C2=C(COC2=O)N1 (stereo unspecified),nt,18%,6%,-17%,18µM*,22%
CC(CS(=O)(=O)c1ccccc1[N+](=O)[O-])N1CCOCC1 (stereo unspecified),nt,-3%,3%,?,?,-1%
COc1ccc(-n2c(=O)cc(N3CCN(c4ccccc4F)CC3)[nH]c2=O)cc1,2%,1%,6%,1%,4µM*,0%
CSc1nc2ccc(NC(=O)C3CCCO3)cc2s1 (stereo unspecified),28µM*,-15%,2%,-37%,?,1%
Oc1ccc(/C(Cc2ccccn2)=N\Nc2ccccc2)c(O)c1,nt,-20%,?,-18%,18µM*,-7%
CC(C)CCn1c(CN2CCOCC2)nc2c1c(=O)n(C)c(=O)n2C,-12%,-4%,0%,6%[10 µM],14µM*,9%
COc1ccc(N2CCN(S(=O)(=O)c3ccc(C(=O)NCc4ccco4)cc3)CC2)cc1,-5%,13%,2%,-4%[10 µM],7.9µM*,8%
